The results in this text go back to ChEMBL document CHEMBL3988442, “University of Dundee, Small-Polar-MMV Screening Library” (2021).

In all, about 48,000 compounds went through this assay and about 13,000 (27%) showed an effect of 50% or more. The list shows a part of the results.

In the assay the test system is Wolbachia pipientis. The experiment in a line: Anti-Wolbachia Cell-Based Screen. The conditions noted are these: 5 µM. Format: functional. Details: scale not given: in the data most compounds retested in dose-response had high values.
For the compound `COc1nccnc1N1CCC2(CC1)[C@H](O)C[C@@H]2OCCN(C)C`, the “Percent Effect” value is recorded as -0.5657%. Take `Cc1cccc(CN2CCC(n3cc(CCO)nn3)CC2)c1C`: the “Percent Effect” value is listed as 4.105%. On to `O=C1COC[C@H]([C@H](O)c2ccc(NC(=O)c3cccnc3)cc2)N1`, for which the “Percent Effect” value is -8.221%. To `Cc1cccc2c(=O)n(C(C)Cc3cccnc3)cnc12` (centres undefined) belongs 5.15%. For the compound `O=C(c1cc2c([nH]c1=O)CCC2)N1CCCC1c1ccc(F)cc1` (centres undefined), the “Percent Effect” value is recorded as 20.74%. Regarding `CCc1nsc(N2CCCN(C(=O)c3ccc(OC)cc3)CC2)n1`, the “Percent Effect” value was found to be 4.92%.

For `O=C(COCC1CC1)N1CCCC(n2cccn2)C1` (centres undefined), the “Percent Effect” value is given as 4.687%. Turning to `CNC(=O)NC(=O)C(NCc1ccccc1)c1ccccc1` (centres undefined), the “Percent Effect” value is 7.195%. `CN(C)c1ncc2c(O)nc(C3CCCNC3)cc2n1` (centres undefined): the “Percent Effect” value came out at 88.81%.

As to `CC(C)Cn1nnnc1SC(C(=O)NCc1cccnc1)C(C)C` (centres undefined), the “Percent Effect” value was found to be 111.1%. For the compound `Cc1nc(-c2cccc(N3CCC(N4CCCC(C#N)C4)CC3)c2)cs1` (centres undefined), the “Percent Effect” value is on record as 9.753%.

Consider `COc1ccc(-c2ccoc2)cc1CNC1CCCC1`, for which the “Percent Effect” value is recorded as 10.39%.

With `Cc1ccc(CNC(=O)c2c[nH]nc2NC(=O)C2COCCO2)cc1` (centres undefined), the “Percent Effect” value is recorded as -26.91%. As for `Cc1nc(CN2CCCC(Cn3cc(CCO)nn3)C2)c2ccccn12` (centres undefined), the “Percent Effect” value is listed as -4.112%. As for `CC(C)CC(NC(=O)c1cc(C2CC2)n[nH]1)c1ncnn1C` (centres undefined), the “Percent Effect” value is -18.23%. Next, `CN1C(=O)CC(C(=O)O)C12CCN(Cc1ccc(Cl)cc1F)CC2` (centres undefined): 5.202%. In the case of `c1ccc2sc(CN3CCOC(Cn4cncn4)C3)nc2c1` (centres undefined), the “Percent Effect” value is given as -2.125%. To `CCc1nc(C2CCCN2CC(=O)Nc2cc(C)no2)no1` (centres undefined) belongs 85.76%; to `CC(C)C(=O)NC1COC2(CCN(C(=O)c3ccc[nH]3)CC2)C1` (centres undefined), 3.438%; to `Cc1cccc(NS(=O)(=O)c2cc3c(c(C(=O)O)c2)OCCO3)c1`, 105.7%.

On to `Cc1ccc(-c2cnn(CC(=O)NC(C)C)c2)cc1`, for which the “Percent Effect” value was determined as 96.48%.

Regarding `CNC(=O)c1ccc(C2CN(C(=O)c3c[nH]nc3C)CCO2)nc1` (centres undefined), the “Percent Effect” value came out at 101.4%. Turning to `CN(Cc1cc(=O)c(O)co1)C1CCN(c2ccc(F)cc2)CC1`, the “Percent Effect” value is on record as -14.07%. Take `Cc1cccc(CNC[C@H]2COCc3nc4cccnc4n32)n1`: the “Percent Effect” value was -11.24%.

`NC(=O)CC1CCN(c2cncc(OCc3ccccc3)n2)CC1`: the “Percent Effect” value turned out to be 92.73%. Regarding `CSCCC(O)C(=O)N1CCCN(Cc2ccc(F)cc2)CC1` (centres undefined), the “Percent Effect” value was 20.52%. For the compound `COC(=O)NCC(=O)N(C)CC1Cc2ccccc2CN1C` (centres undefined), the “Percent Effect” value is listed as -16.07%. For the compound `CCc1ncc(C(=O)N2CC(Oc3ccccc3Cl)C2)cn1`, the “Percent Effect” value is listed as 4.007%.

As for `CCC(=O)c1ccc(OCC(=O)NCC2CCCO2)cc1` (centres undefined), the “Percent Effect” value is listed as 8.672%. Take `Nc1cc2c(nn1)CCN(C(=O)c1csc(-c3cccs3)n1)C2`: the “Percent Effect” value is -8.113%.

With `c1cnn(CCC2CCCCN2Cc2cnc(C3CCCCC3)nc2)c1` (centres undefined), the “Percent Effect” value is -23.18%. Consider `CC(O)CN1CCC(CNCc2c[nH]nc2C(C)(C)C)CC1` (centres undefined), for which the “Percent Effect” value was -0.09307%. Take `CC(C)(C)c1ncc(C(=O)NC(C(N)=O)c2ccccc2)s1` (centres undefined): the “Percent Effect” value is 80.78%. On to `COc1ccc(NC(=O)CCC2CCCN(S(=O)(=O)C3CC3)C2)c(C)c1` (centres undefined), for which the “Percent Effect” value is recorded as -10.5%. Take `Oc1ccc2oc3c(c2c1CN1CCOCC1)CCCC3`: the “Percent Effect” value is given as 6.402%.

With `OC1(CNCCSc2ccccn2)CNCCOC1` (centres undefined), the “Percent Effect” value was -26.11%. Next, `CN(CC(=O)Nc1cccc(F)c1)Cc1nc(N)nc(N(C)C)n1`: 5.267%; `CN(Cc1ccncn1)C(=O)c1cccc(CCC(C)(C)O)c1`: -19.37%. With `N#CCCN(CC1CCCO1)C(=O)c1ccc2nonc2c1` (centres undefined), the “Percent Effect” value was 113%. On to `c1csc(-c2cc(CN3CCN(c4cnccn4)CC3)no2)c1`, for which the “Percent Effect” value is recorded as -0.0676%. Regarding `CN1CCC(N(Cc2ccccc2F)C(=O)NCc2ccncc2)CC1`, the “Percent Effect” value is reported as 10.43%. On to `Fc1cc(CN2CCOC3(CCOCC3)C2)ccc1Cl`, for which the “Percent Effect” value is given as 8.168%. With `CCc1nc2n(n1)CC(NCC(=O)Nc1nccs1)CC2` (centres undefined), the “Percent Effect” value was -6.343%. Next, `O=C1NC[C@@]2(C(=O)O)CN(Cc3cccc(C(F)(F)F)c3)C[C@@H]12`: -16.76%. Next, `CS(=O)(=O)N1CCCC(n2nnn(-c3ccccc3)c2=O)C1` (centres undefined): 149.4%; `CS(=O)(=O)N1CCO[C@H]2[C@@H](Oc3ncccc3F)CC[C@@H]21.O=C(O)C(F)(F)F`: 100.8%; `Cc1cc(NC(=O)CN(C)CC2CCCN2c2cccnn2)n(C)n1` (centres undefined): -5.162%. Take `CCc1csc(NC(=O)NCc2ccccn2)n1`: the “Percent Effect” value came out at -8.56%. Next, `Cc1ccc(CNC(=O)NC2CCCN(c3ncccn3)C2)cn1` (centres undefined): -0.9532%; `Cc1ccc(C)c(NC(=O)c2n[nH]c(-n3cnnc3)n2)c1`: 8.614%; `CC(=O)N1CCN(C(=O)c2snnc2C)[C@H]2CS(=O)(=O)C[C@H]21`: -13.7%. For `CC(C)[C@H]1CN(CC2CCC2)C[C@@H]1NC(=O)c1ccc(=O)[nH]c1`, the “Percent Effect” value is 7.651%. `COC(=O)C(C)(C)NC(=O)C1CC(=O)N(C)C1` (centres undefined): the “Percent Effect” value is recorded as -1.781%. `CCCOC1CCCN(c2nc(CC)nc3c2cnn3C)C1` (centres undefined): the “Percent Effect” value came out at 107.1%. For the compound `Cc1nnc2n1CCN(Cc1csc(-c3ccc(F)cc3)n1)C2`, the “Percent Effect” value is reported as -7.701%.

For `CCN(CC)c1ncccc1CNCc1ccc(Cl)s1`, the “Percent Effect” value was 99.51%. Take `c1cncc(OCCCNC2COc3ccccc3C2)c1` (centres undefined): the “Percent Effect” value was 107.3%. For the compound `Cc1nccc(C2CN(C(=O)c3cncnc3)C2)n1`, the “Percent Effect” value is 123.7%. For `CCN(CC1CCOC1)C(=O)c1cc(F)ccc1N1CCN(C)CC1` (centres undefined), the “Percent Effect” value came out at 87.35%. Next, `FC(F)C(F)(F)COCc1ncnn1-c1ccc2c(c1)OCO2`: -0.1872%; `c1ccc(OCc2ccncc2)c(CNC2CCc3ncnn3C2)c1` (centres undefined): -0.3287%; `Cc1cc(CNC(=O)NC(C)c2ccncc2)no1` (centres undefined): -0.1893%. On to `CC(C)c1ccc(NC2CCCN(Cc3ccncc3)C2)cc1` (centres undefined), for which the “Percent Effect” value came out at -12.89%. As for `COc1ccccc1OC1CN(C(=O)Cc2c(C)nc(N)nc2C)C1`, the “Percent Effect” value is -25.47%.

Regarding `Cc1ccnc(N2CCN(C3CCS(=O)(=O)C3)CC2)n1` (centres undefined), the “Percent Effect” value came out at 0.9659%. For the compound `Cc1nc(C2CCCC2)sc1C(N)=O`, the “Percent Effect” value was -5.82%. With `O=c1c(CN2CCOCC2)coc2ccc(Cl)cc12`, the “Percent Effect” value came to 14.49%.

Take `O=C(Cc1cnc(-c2c(Cl)cccc2Cl)s1)N1CCOCC1`: the “Percent Effect” value is recorded as 134.1%. With `CC1(C)OCC2(CO1)CN(C(=O)c1ccccc1Br)C2`, the “Percent Effect” value is recorded as -7.61%.
